Results filed as inconclusive are left out. Where a call stands in place of a potency, no number is given. Active and inactive are the calls of the source. The call rests on the fitted dose curve; in most records, active means well fitted curve in the direction sought with a large enough effect; inconclusive means small, poorly fitted or top-dose-only effect, or another doubt; inactive means no such curve, though single readings can be large; an effect the other way counts as inactive or inconclusive.
experiment: qHTS of pediatric cancer cell lines to identify multiple opportunities for drug repurposing: Primary screen for BT-12 cells (AID 1347101); conditions: BT-12 viability, CellTiter-Glo luminescence, 48 h; series mostly up to 57.3 µM; further: nearly all actives have a fitted effect of over 25% in size
Outline: (§1)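 Cells (500-1,000/well) rested 5 h, then received compounds for 48 h; metabolically active cells were measured by CellTiter-Glo luminescence. Final concentrations spanned up to 46 µM (MIPE, 11-point) or 0.59 nM-46 µM (NPC, 8-point) in primary screens, 11-point in follow-ups.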
Potency means the concentration at half of the fitted maximal effect.

SMILES	Potency
COc1ccc2ccc(=O)oc2c1CC=C(C)C	24.3 µM (active)
CN(C)c1ccc(-c2nc3ncc(Cl)c(N4CCN(CC(=O)Nc5nccs5)CC4)c3[nH]2)cc1	inactive
Cc1ccc(C(=O)N(CCCN)[C@@H](c2nc3cc(Cl)ccc3c(=O)n2Cc2ccccc2)C(C)C)cc1	0.001 µM (active)
C[C@@H]1CC=CC=CC=CC=C[C@@H](O[C@@H]2O[C@H](C)[C@@H](O)[C@H](N)[C@H]2O)C[C@@H]2O[C@](O)(C[C@@H](O)C[C@@H]3O[C@@H]3C=CC(=O)O1)C[C@H](O)[C@@H]2C(=O)O	15.3 µM (active)
N#CC(c1ccnc(NCCc2cccnc2)n1)c1nc2ccccc2s1 (centres undefined)	21.7 µM (active)

experiment: qHTS of pediatric cancer cell lines to identify multiple opportunities for drug repurposing: Primary screen for Rh18 cells (AID 1347102); conditions: Rh18 rhabdomyosarcoma viability, CellTiter-Glo luminescence, 48 h; series mostly up to 46 µM; further: nearly all actives have a fitted effect of over 65% in size
Outline: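 Viability after 48 h compound treatment at 37C, 500-1,000 cells/well, read as ATP luminescence with CellTiter-Glo. Primary screens used 11-point (MIPE, 0.78 nM-46 µM) or 8-point (NPC, 0.59 nM-46 µM) final concentrations; follow-up screens used 11-point dilutions.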

SMILES	Potency
O=C(c1ccc(C=Cc2n[nH]c3ccccc23)cc1)N1CCNCC1	inactive
CC1(C)CC(=O)c2c(C(F)(F)F)nn(-c3ccc(C(N)=O)c(NC4CCC(O)CC4)c3)c2C1 (centres undefined)	0.264 µM (active)
COc1cc2c(cc1OC)[C@@H]1Cc3ccc(OC)c(OC)c3CN1CC2	inactive
CCCCCCOC(=O)N=C(N)c1ccc(NCc2nc3cc(C(=O)N(CCC(=O)OCC)c4ccccn4)ccc3n2C)cc1	inactive
c1cc(OCCN2CCCCC2)cc(-c2n[nH]c3ccc(-c4ncn[nH]4)cc23)c1	inactive
COc1ccc(-c2cc3nccn3c(Nc3ncccc3C(N)=O)n2)cc1OC	inactive
CC(C)n1c(C=C[C@H](O)C[C@H](O)CC(=O)O)c(-c2ccc(F)cc2)c2ccccc21	5.9 µM (active)
OCCn1cc(-c2ccc3c(c2)CCC3=NO)c(-c2ccncc2)n1	inactive
COc1c(C)cnc(Cn2cnc3c(Cl)nc(N)nc32)c1C	0.332 µM (active)
O=C(Nc1ccccc1)Nc1ccc(-c2ccc(C(=O)[C@H]3CCC[C@H]3C(=O)O)cc2)cc1	inactive
COc1ccc2c(c1)CC[C@H]1[C@@H]2CC[C@]2(C)[C@@H](NCCCCCCN3C(=O)C=CC3=O)CC[C@H]12	inactive
COC(=O)N1CCN(Cc2cccc(NC(=O)Nc3ccc(C)nc3)c2F)CC1	inactive
CN1CCN(c2cccc(Nc3nc4c(-c5ccc(S(C)(=O)=O)cc5)cccn4n3)c2)CC1	18.7 µM (active)
COc1cc(F)c(C(C)C)cc1-c1ccc(C(F)(F)F)cc1CN1C(=O)O[C@H](c2cc(C(F)(F)F)cc(C(F)(F)F)c2)[C@@H]1C	inactive
CCCCn1c(=O)n(Cc2ccccc2F)c(=O)c2[nH]c(Cc3ccc(NC(C)=O)cc3)nc21	inactive
CN1C(=O)C[C@H](C(=O)N[C@@H](Cc2cnc[nH]2)C(=O)N2CCC[C@@H]2C(N)=O)NC1=O	inactive
CCC(=O)NCC[C@@H]1CCc2ccc3c(c21)CCO3	inactive
CN(C)S(=O)(=O)c1ccc2c(c1)C(=Cc1cc3c([nH]1)CCCC3)C(=O)N2	inactive
COc1ccc(Cn2ccc3ccc(C(=O)NO)cc32)cc1	inactive
CCC(c1ccc(O)cc1)C(CC)c1ccc(O)cc1 (centres undefined)	inactive
Nc1ccn([C@@H]2O[C@H](CO)[C@@H](O)[C@H]2O)c(=O)n1	inactive
CC1C(=O)OC2C(O)C34C5CC(C(C)(C)C)C36C(OC(=O)C6O)OC4(C(=O)O5)C12O (centres undefined)	inactive
C=CC[N+]1([C@H]2C[C@H]3[C@@H]4CC[C@H]5C[C@H](O)[C@@H](N6CCOCC6)C[C@]5(C)[C@@H]4CC[C@]3(C)[C@H]2OC(C)=O)CCCC1	inactive
C[C@H]1COC2=C1C(=O)C(=O)c1c2ccc2c1CCCC2(C)C	inactive
COc1cc2nccc(Oc3ccc(NC(=O)Nc4cc(C)on4)c(Cl)c3)c2cc1OC	18.7 µM (active)
Cc1csc(-c2nnc(Nc3ccc(Oc4ncccc4-c4ccnc(N)n4)cc3)c3ccccc23)c1	inactive
CC1=C[C@@H]2[C@@H]([C@@H](O)C[C@@]3(C)[C@H]2C[C@@H](C)[C@]3(O)C(=O)CO)[C@@]2(C)Cc3cnn(-c4ccccc4)c3C=C12	inactive
CN(C)CCCNC(=O)c1ccc(-c2cc(O)c3ncccc3c2)cc1	inactive
CNC(=O)[C@H](Cc1ccccc1)NC(=O)[C@H](CC(C)C)[C@H](CSc1cccs1)C(=O)NO	inactive

experiment: qHTS of pediatric cancer cell lines to identify multiple opportunities for drug repurposing: Primary screen for OHS-50 cells (AID 1347103); conditions: OHS-50 osteosarcoma viability, CellTiter-Glo luminescence, 48 h; series mostly up to 57.3 µM; further: nearly all actives have a fitted effect of over 40% in size
Outline: as §1

SMILES	Potency
O=C(c1ccc(C=Cc2n[nH]c3ccccc23)cc1)N1CCNCC1	2.17 µM (active)
COc1cc2c(cc1OC)[C@@H]1Cc3ccc(OC)c(OC)c3CN1CC2	inactive
COc1ccc(-c2cc3nccn3c(Nc3ncccc3C(N)=O)n2)cc1OC	1.93 µM (active)
OCCn1cc(-c2ccc3c(c2)CCC3=NO)c(-c2ccncc2)n1	inactive
COc1c(C)cnc(Cn2cnc3c(Cl)nc(N)nc32)c1C	0.432 µM (active)
Cc1ccc(C(=O)N(CCCN)[C@@H](c2nc3cc(Cl)ccc3c(=O)n2Cc2ccccc2)C(C)C)cc1	0.001 µM (active)
CN1C(=O)C[C@H](C(=O)N[C@@H](Cc2cnc[nH]2)C(=O)N2CCC[C@@H]2C(N)=O)NC1=O	inactive
COc1cc(N2CCN(C)CC2)ccc1Nc1nc(N)c(C(=O)c2c(Cl)cccc2Cl)s1	inactive
CCC(c1ccc(O)cc1)C(CC)c1ccc(O)cc1 (centres undefined)	27.3 µM (active)
Nc1ccn([C@@H]2O[C@H](CO)[C@@H](O)[C@H]2O)c(=O)n1	13.7 µM (active)
CC1C(=O)OC2C(O)C34C5CC(C(C)(C)C)C36C(OC(=O)C6O)OC4(C(=O)O5)C12O (centres undefined)	inactive
C=CC[N+]1([C@H]2C[C@H]3[C@@H]4CC[C@H]5C[C@H](O)[C@@H](N6CCOCC6)C[C@]5(C)[C@@H]4CC[C@]3(C)[C@H]2OC(C)=O)CCCC1	inactive
C[C@@H]1CC=CC=CC=CC=C[C@@H](O[C@@H]2O[C@H](C)[C@@H](O)[C@H](N)[C@H]2O)C[C@@H]2O[C@](O)(C[C@@H](O)C[C@@H]3O[C@@H]3C=CC(=O)O1)C[C@H](O)[C@@H]2C(=O)O	9.68 µM (active)
N#CC(c1ccnc(NCCc2cccnc2)n1)c1nc2ccccc2s1 (centres undefined)	19.3 µM (active)
CNc1nc(-c2ccc3c(N)n[nH]c3c2)cc(N2C[C@@H](C(=O)NC3CCCCC3)CC[C@@H]2C)n1	0.273 µM (active)

Source: PubChem BioAssay (NCATS)
